Marburg entry inh = qHTS for inhibitors of binding or entry into cells for Marburg Virus | Marburg virus pseudotyped entry inhibition, cell reporter | Potency, µM (titrated, usually from 37.8 µM), for the others: top-dose activity change, negative = inhibition, usual class: inhibitors | 300,000 compounds, 1.8% hits; calls by dose curve; tested in HEK293 cells
RE007 growth inh = qHTS Assay for Inhibitors of the HIV-1 protein Vpr. S. pombe RE007 Vpr strain, BacTiter-Glo ATP luminescence, 24 h. Potency, µM (highest dose often 92.2 µM), for the others: at the top dose activity change, negative = less growth, most hits filed as inhibitors. 360,000 compounds, 0.21% hits. AID 651644, 2012; active = well fitted falling curve with a large enough effect; inconclusive = small, poorly fitted or top-dose-only effect; inactive = no such curve, though single readings can be large or run the other way; note: nearly all actives have a fitted effect of over 50% in size
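Fission yeast strain RE007, carrying one chromosomally integrated HIV-1 vpr copy, was seeded at OD 0.01 in PMG+AL medium with 23 nL pinned compound. After 24 h at 30 °C and 99% humidity, viability was read by BacTiter-Glo luminescence.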
HCV inh = qHTS Assay for Inhibitors of Hepatitis C Virus (HCV); Huh7.5.1 HCVcc-Cre infection, luciferase reporter, 44 h; Potency, µM (series often up to 41.8 µM), for inactives: top-dose activity change, negative = inhibition, actives largely listed as inhibitors; 340,000 compounds, 3.4% hits; AID 651820, 2012
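Cells seeded at 1,000/well and cultured 4 h, then compounds added followed by HCVcc-Cre virus (~0.5 moi). After 44 h further culture, luciferase substrate was added, plates held 15 min at room temperature, and luminescence read for 15 sec.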
Sm TGR block = qHTS Assay for the Inhibitors of Schistosoma Mansoni Peroxiredoxins; purified TGR, DTNB reduction, TNB absorbance 405 nm; Potency, µM (top dose mostly 114 µM), for the others: top-dose activity change, negative = inhibition, hits mostly inhibitors; 360,000 compounds, 3% hits; AID 485364, 2010; note: nearly all actives have a fitted effect of over 60% in size
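TGR 20 nM + NADPH 100 uM (dispensed conc.), cpd preinc 15 min RT; start with NADPH (500 uM addition) then DTNB (15 mM addition). Kinetic TNB absorbance, 405 nm filter. Four-parameter Hill fit across titration.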
FMDV inh = High Throughput Screening for Foot and Mouth Disease Virus Antivirals | FMDV antiviral cell-based qHTS | 410,000 compounds, 1.2% hits | Potency, µM (titrated, usually from 57.9 µM), for inactives: at the highest dose activity change, negative = inhibition, hits mostly inhibitors; calls by dose curve; tested in HEK293T cells; note: read-out not given here; nearly all actives have a fitted effect of over 45% in size
Lassa entry inh = qHTS for Inhibitors of binding or entry into cells for Lassa Virus; Lassa virus pseudotype entry inhibition, cell reporter; Potency, µM (titrated, usually from 37.9 µM), without a hit: top-dose activity change, negative = inhibition, usual class: inhibitors; 300,000 compounds, 1.2% hits; calls by dose curve; tested in HEK293 cells; note: nearly all actives have a fitted effect of over 50% in size
* hit, by the source's call; ? = inconclusive; / = no result shown; [ ] = another dose, or the depositor's remark. The list is not random: actives were taken first. Their share in the collection is about 7.2%. Unless noted, calls come from the whole dose curve; as a rule, active = well fitted curve in the direction sought with a large enough effect; inconclusive = small, poorly fitted or top-dose-only effect, or another doubt; inactive = no such curve, though single readings can be large; an effect the other way counts as inactive or inconclusive. % is set by controls: 0 for no effect and ±100 for the full control effect; potency is the fitted concentration of half-maximal effect.

SMILES	Marburg entry inh	RE007 growth inh	HCV inh	Sm TGR block	FMDV inh	Lassa entry inh
Cc1nc(C(=O)NCCO)cc2c1[nH]c1ccccc12	/	6.3%	11.2µM*	8.9%	14.4%	/
Clc1ccc2nc(C3CCCCC3)c(CC3CCCCC3)n2c1	/	0.9%	/	/	?	/
COc1cc(OC)c2cc(C(=O)N/N=C/c3cccc(OC)c3O)[nH]c2c1	4.47µM*	4.3%	8.91µM*	-0.5%	-24.6%	?
CCc1nn(CCCC(=O)NCc2ccccc2C)c(=O)c2cc3occc3n12	8.3%[46.1 µM]	14.4%	?	2.0%	-2.5%	1.5%[46.1 µM]
CCC(=O)Nc1cccc(-c2cnc3ccccc3n2)c1	?	-21.6%	?	1.2%	26.8%	?
ON=C1c2ccccc2-c2ccc(Br)cc21	27.1%	-2.0%	?	/	6.7%	7.5%
CNC(=S)N/N=C(\C)c1ccc(C(C)(C)C)cc1	?	-0.4%	?	3.3%	1.6%	22.4%
Cc1ccc2c(COC(=O)c3n[nH]c4ccccc34)cc(=O)oc2c1	1.3%	1.1%	?	3.0%	35.1%	2.3%
Cc1ccc(NC(=O)C2CCCN(S(=O)(=O)c3cccc4nsnc34)C2)c(C)c1 (configuration not stated)	-1.2%[46.1 µM]	/	/	8.7%	-22.4%	12.1%[46.1 µM]
O=S(=O)(c1ccc(Br)cc1)N1CCN(c2cc(-c3ccccc3)nc3ncnn23)CC1	?	-12.0%	?	13.2%	-16.9%	?
CCN(CC)S(=O)(=O)c1ccc(Cl)c(NC(=O)COC(=O)c2ccc([N+](=O)[O-])o2)c1	/	21.9%	-13.2%	6.31µM*	-0.9%	/
COc1ccc(Br)cc1CNC(=O)CCCn1c(=O)c2cccn2c2ccccc21	/	/	/	-12.7%	-5.6%	-7.6%[46.1 µM]
COc1ccc(C2C3=C(CCCC3=O)Nc3ccc4ncccc4c32)cc1OC (configuration not stated)	?	7.6%	?	20µM*	43.4%	0.0%
NC(=O)Nc1ccc(C(=O)OCC(=O)N2CCCC2=O)cc1	/	0.0%	15.3%	3.5%	30.2%	/
COc1ccc(Cl)cc1NC(=O)CSc1nc(=O)n(CCN(C)C)c2c1CCCC2	?	-8.9%	11.2µM*	-14.2%	7.5%	?
O=C(O)/C=C/C(=O)Nc1ccccc1C(=O)Nc1ccccc1	4.3%	-3.1%	6.3%	35.5µM*	11.6%	?
Cc1cc(N2CCOCC2)n2ncc(-c3ccccc3)c2n1	?	-14.6%	?	-17.9%	-64.2%	2.59µM*
CC1=Nc2cc(C(=O)NCc3ccccc3Cl)ccc2Sc2c(C)ccc(C)c21	?	/	/	-4.3%	-19.1%	?
COc1ccc(-c2noc(-c3cc(C(C)C)[nH]n3)n2)cc1	/	/	/	0.9%	49.2%	?
COc1ccc(C2=NOC(Cn3nc(C(=O)NCc4ccc(C)cc4)cc3-c3ccccc3)C2)cc1 (configuration not stated)	/	-11.7%	8.91µM*	2.8%	0.0%	/
Cc1nc2ccccc2n1/N=C/c1ccc([N+](=O)[O-])o1	14.6µM*	?	10µM*	/	/	?
O=C(Cc1ccc(Cl)cc1)Nc1ccc(NC(=O)c2ccccc2)cc1	-0.3%	3.3%	0.8%	-5.2%	-5.7%	?
CCn1c(SCC(=O)Nc2ccc3c(c2)oc2ccccc23)nnc1-c1ccc(N)cc1	-29.9%	-1.6%	11.2µM*	2.3%	?	?
c1ccc(-c2cc3c(N4CCN(c5ccccc5)CC4)ncnc3s2)cc1	?	6.3%	?	11.8%	31.6µM*	-25.1%
Cc1ccc(-c2ccc(CCC(=O)O)o2)cc1	-24.3%	-14.2%	17.4%	12.6µM*	11.9%	-14.8%
SMILES	Marburg entry inh	RE007 growth inh	HCV inh	Sm TGR block	FMDV inh	Lassa entry inh
Cc1c(Br)c([N+](=O)[O-])nn1CC(=O)c1ccccc1	/	8.3%	12.6%	/	-15.1%	/
CC(=O)Nc1ccc(NC(=O)CN2C(=O)CN(C)C(=O)c3ccccc32)cc1	/	/	/	55.0%	-13.3%	3.5%[46.1 µM]
CCCOc1cccc(C2C(C(=O)c3ccc(C)o3)=C(O)C(=O)N2c2nc(C)c(C(C)=O)s2)c1 (configuration not stated)	23.5%[46.1 µM]	9.4%	?	35.5µM*	5.0%	-2.0%[46.1 µM]
CCOc1cc(/C=C2\C(=O)N(CCc3ccc(OC)c(OC)c3)C(C)=C2C(=O)OC)ccc1O	16.6%	0.0%	-0.9%	20µM*	20µM*	-5.7%
COC(=O)/C=C1\SC(=NC(=O)c2cccc([N+](=O)[O-])c2)NC1=O	3.2%[46.1 µM]	9.7%	7.4%	-13.2%	14.1µM*	-1.4%[46.1 µM]
Cc1ccc2cc(C#N)c(SCC(=O)NCc3ccco3)nc2c1	?	17.8%	-15.5%	35.5µM*	11.2%	0.3%
COCCNC(=S)N/N=C(\C)c1ccc(OC)cc1	-3.9%	5.9%	2.4%	?	-28.6%	?
Cc1nn(-c2ccccc2)c2nc(C(Cl)(Cl)Cl)[nH]c(=O)c12	-1.9%[46.1 µM]	17.6%	-10.2%	12.6µM*	?	-2.6%
COc1ccc(-c2c(C#Cc3ccsc3)c3cc(-c4ccc(C(N)=O)cc4)ccc3n2C)cc1	/	11.0%	7.08µM*	/	0.0%	/
COc1ccccc1OCCCCN1CCN(c2ccccc2OC)CC1	-17.5%	1.8%	?	-2.7%	-18.8%	8.3%
CN(C)CCNc1ncnc2c1ncn2[C@H]1CN(Cc2ccco2)C[C@@H](CO)O1	/	8.9%	/	/	-13.8%	/
Cc1cccc(NC(=O)c2ccc(F)c(S(=O)(=O)NCc3ccco3)c2)c1	/	1.7%	?	28.2µM*	-3.4%	/
Cc1ccc(CNC(=O)c2ccc(CSCc3ccccc3Cl)o2)cc1	/	/	/	0.6%	0.9%	-1.0%[46.1 µM]
COc1cc(/C=N/Nc2ccccc2C(F)(F)F)ccc1O	/	7.4%	-21.9%	39.8µM*	43.3%	/
CCSc1nnc(C(C)NS(=O)(=O)c2cccc(Cl)c2C)n1C (configuration not stated)	/	/	/	/	0.4%	/
C[C@@H]1O[C@@H](OC[C@H]2O[C@@H](Oc3c(-c4ccc(OCCO)c(OCCO)c4)oc4cc(OCCO)cc(O)c4c3=O)[C@H](O)[C@@H](O)[C@@H]2O)[C@H](O)[C@H](O)[C@H]1O	/	/	/	/	-2.7%	/
COC(=O)C1CCN(C(=O)c2cc(-c3ccc(Cl)s3)nc3ccccc23)CC1	/	23.8%	?	2.0%	35.5µM*	/

Screening results from PubChem BioAssay.
